Unmarked numbers belong to inactive results. Inconclusive results are not listed. Activity calls are given as the source filed them. Unless noted, calls follow the shape of the dose curve; as a rule, active = well fitted curve in the direction sought with a large enough effect in the repeat runs; inconclusive = weak or mixed curves; inactive = no such curve, though single readings can be large; an effect the other way counts as inactive or inconclusive.

Test [1] in a line: qHTS assay for small molecule agonists of the p53 signaling pathway (AID 651631; calls by dose curve; also: nearly all actives have a fitted effect of over 15% in size). In short, it runs like this: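 HCT-116 cells carrying a beta-lactamase reporter under p53 response elements were dosed with compound for 16 h at 37 °C. LiveBLAzer B/G FRET substrate was then added for 2 h at room temperature, and fluorescence intensity was read to detect pathway agonism.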
Background: Quantitative high-throughput screening tests each substance at several concentrations.

A short description of test [2]: qHTS assay for small molecules that induce genotoxicity in human embryonic kidney cells expressing luciferase-tagged ATAD5 (AID 651632). Also: nearly all actives have a fitted effect of over 15% in size. Also: potency is read from the fitted curve at half-maximal effect. In short, it runs like this:
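A rise in luciferase signal from ATAD5-tagged HEK293T cells marks genetic stress. Cells were exposed to compounds for 16 hr at 37C, 5% CO2, then luciferase was quantified after a 30 min room-temperature incubation with Amplite.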

A short description of test [3]: qHTS assay for small molecule agonists of the p53 signaling pathway - cell viability (AID 651633; calls by dose curve;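 also: p53RE-bla HCT reporter cells with a stable beta-lactamase p53 reporter; series mostly up to about 83 µM; nearly all actives have a fitted effect of over 30% in size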). Put shortly: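 Viability counter-read: CellTiter-Glo luminescence (30 min, room temperature) in the same p53RE-bla plates. These plates had been exposed to compounds for 16 h at 37 C.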
A short description of test [4]: qHTS assay for small molecules that induce genotoxicity in human embryonic kidney cells expressing luciferase-tagged ATAD5 - cell viability (AID 651634; calls by dose curve; also: nearly all actives have a fitted effect of over 25% in size; also: potency is read from the fitted curve at half-maximal effect). In short, it runs like this: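 Cytotoxicity counter-readout: after 15.5 hr compound treatment at 37C, live-cell protease activity in ATAD5-luciferase HEK293T cells measured by CellTiter-Fluor fluorescence, 30 min development at 37C.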

A short description of test [5]: qHTS assay for small molecule disruptors of the mitochondrial membrane potential - cell viability (AID 720634; calls by dose curve;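 also: human HepG2 liver cancer cells; series mostly up to about 83 µM; nearly all actives have a fitted effect of over 20% in size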). Put shortly:
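Cytotoxicity was quantified from ATP content by CellTiter-Glo luminescence in the same wells as the MMP dye read-out. HepG2 (2,000 cells/well) were plated overnight and exposed to compounds for 1 hr at 37 C.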

A short description of test [6]: qHTS assay to test for compound auto fluorescence at 590 nm (red) in HepG2 cells (AID 720674). In short, it runs like this:
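Red autofluorescence (Ex/Em 540/590 nm, Rose Bengal sodium equivalents) was measured in HepG2 cells, 2,000 per well in MEM plus 10% FBS, plated overnight at 37 C. Readings were taken 1 hr after adding 23 nL compound or DMSO, at 37 C and 5% CO2.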

Test [7] can be described thus: qHTS assay to test for compound auto fluorescence at 460 nm (blue) in HEK293 cells (AID 720678). In short, it runs like this: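 HEK293, 2,000 cells/well, 10% dialyzed FBS; attach 4-5 hr 37C; pin compound or DMSO; o/n 37C/5% CO2; fluorescence 405/460 nm; triamterene-equivalent units.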
Test [8] is described as follows: qHTS assay to test for compound auto fluorescence at 590 nm (red) in HEK293 cells (AID 720679). In short, it runs like this: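 Intensity at 540nm excitation and 590nm emission is reported as Rose Bengal sodium-equivalent autofluorescence. Measurements followed overnight exposure (37C, 5% CO2) of HEK293 cells, 2,000 per well, to 23 nL compound.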
A short description of test [9]: qHTS assay to test for compound auto fluorescence at 535 nm (green) in HepG2 cells (AID 720675).
The nature of test [10]: qHTS assay for small molecule disruptors of the mitochondrial membrane potential (AID 720635). Also: potency is read from the fitted curve at half-maximal effect. Put shortly: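 Mitochondrial membrane potential tracked with Mito-MPS dye, red aggregates (ex 540/em 590 nm) against green monomers (ex 490/em 535 nm). Compound treatment 1 hr at 37C, dye 30 min in HepG2.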
% is scaled to controls: 0 for no effect and ±100 for the full control effect.

With `CCCCN(CCCC)CC(O)c1cc(Cl)cc2c1-c1ccc(Cl)cc1/C2=C/c1ccc(Cl)cc1` (centres undefined), the Potency entry in [1], in test [2], in test [3], in test [4], in [5] and in [6] was “inactive” in each case. The Potency entry in test [7] and in [8] was “inactive” each time.
In the case of `c1cnccn1`, the Potency entry in [1], in test [2], in [3], in test [4], in [6] and in [9] was “inactive” in each case. For the same compound, the Potency entry in test [7] is “inactive”.
As for `CN(C)Cc1ccccc1O`, the Potency entry in test [1], in test [2], in [3], in test [4], in test [10] and in [6] was “inactive” in each case. Besides, the Potency entry in test [9], in [7] and in [8] was “inactive” each time.
`O=S(=O)(O)c1ccc(N=Nc2c(O)ccc3ccccc23)cc1`: the Potency result in test [1], in test [2], in test [3], in [5], in test [6] and in [7] was “inactive” throughout. Also, the Potency in test [4] was 27.3 µM (active).
In the case of `Cc1ccc(N/N=c2\c(=O)cc/c(=N\Nc3ccc(S(=O)(=O)O)cc3)c2=O)c(C)c1`, the Potency entry in test [1], in test [2], in [3], in [5], in test [9] and in [7] was “inactive” throughout. Also, in test [8], the Potency entry is “inactive”. Besides, in test [4], the Potency is 61.1 µM (active).
As for `CN1CCCCC1CCN1c2ccccc2Sc2ccc(S(C)=O)cc21` (centres undefined), the Potency result in test [1], in [2], in test [3], in [4], in test [5] and in test [6] was “inactive” each time. In addition, the Potency result in test [7] and in [8] was “inactive” in each case.
Consider `CCCCCCCC/C=C\CCCCCCCCN`, for which the Potency result in [1], in test [2], in test [3], in [4], in test [10] and in [6] was “inactive” throughout. The Potency entry in test [9], in test [7] and in test [8] was “inactive” throughout.
In the case of `CCc1ccc(Br)cc1`, the Potency entry in test [1], in test [2], in test [3], in test [4], in [10] and in test [6] was “inactive” each time. The Potency result in test [9], in [7] and in [8] was “inactive” each time.
With `COC(=O)c1ccccc1C`, the Potency result in test [1], in test [2], in [3], in [4], in test [5] and in test [6] was “inactive” throughout. Besides, the Potency entry in [7] was “inactive”.
Take `CCO[Si](OCC)(OCC)OCC`: the Potency result in test [1], in test [2], in test [3], in test [4], in test [5] and in test [6] was “inactive” in each case. Also, the Potency entry in [7] and in test [8] was “inactive” in each case.
Regarding `CC(C)(c1cc(Br)c(OCC(Br)CBr)c(Br)c1)c1cc(Br)c(OCC(Br)CBr)c(Br)c1` (centres undefined), the Potency entry in test [1], in test [2], in [3], in test [4], in [6] and in [9] was “inactive” in each case. For the same compound, the Potency result in test [7] and in test [8] was “inactive” each time.
For the compound `CC(=O)c1ccc(C(C)=O)cc1`, the Potency entry in test [1], in test [2], in test [3], in [4], in test [10] and in test [9] was “inactive” throughout. Also, the Potency entry in test [7] and in [8] was “inactive” in each case.
`Cc1ccc(C(=O)O)cc1`: the Potency result in test [1], in test [2], in test [3], in test [4], in [10] and in test [6] was “inactive” in each case. The Potency entry in test [7] and in test [8] was “inactive” in each case.
As to `O=C(O)c1cc(N=Nc2ccc([N+](=O)[O-])cc2)ccc1O`, the Potency entry in [1], in test [3], in [6], in test [7] and in test [8] was “inactive” each time. In addition, the Potency is 15.1 µM (active) in test [2], 53.5 µM (active) in test [4] and 53.5 µM (active) in test [10].
For `CCCCCCC1CCCC(=O)O1` (centres undefined), the Potency entry in [1], in test [2], in test [3], in test [4], in test [5] and in test [6] was “inactive” in each case. Further, the Potency result in test [9], in test [7] and in test [8] was “inactive” throughout.
With `O=[N+]([O-])c1ccc(F)c(Cl)c1`, the Potency entry in [1], in test [2], in test [3], in test [4], in test [5] and in [6] was “inactive” each time. For the same compound, the Potency result in [9], in test [7] and in test [8] was “inactive” throughout.
`C=Cc1cccc(C)c1`: the Potency entry in [1], in test [2], in test [3], in test [4], in test [5] and in test [6] was “inactive” in each case. Further, the Potency result in test [9], in test [7] and in test [8] was “inactive” in each case.
As for `CCCCCC(C)OC(=O)COc1ccc(Cl)c2cccnc12` (centres undefined), the Potency entry in [1], in test [2], in [3], in test [4], in [6] and in [9] was “inactive” each time. In addition, the Potency entry in [7] is “inactive”.
`Nc1ccc(C(=O)O)c(O)c1`: the Potency entry in test [1], in test [2], in [3], in test [4], in test [10] and in [6] was “inactive” throughout. Moreover, the Potency entry in test [9], in test [7] and in test [8] was “inactive” in each case.
`C[C@H]1NCc2cc(-c3ccc4c(=O)c(C(=O)O)cn(C5CC5)c4c3OC(F)F)ccc21`: the Potency entry in [1], in test [2], in [3], in test [4], in test [6] and in [9] was “inactive” in each case. The Potency entry in test [7] and in [8] was “inactive” each time.
Turning to `CC1=CCC(=C(C)C)CC1`, the Potency entry in [1], in test [2], in test [3], in test [4], in [6] and in test [9] was “inactive” throughout. Further, the Potency result in test [7] was “inactive”.
For the compound `Cc1cc(C(C)(C)C)cc(C)c1CC1=NCCN1`, the Potency entry in test [1], in [2], in test [3], in test [4] and in test [5] was “inactive” throughout. Further, the fluorescence, relative to Rose Bengal in test [6] was 0.379% [at 18.6 µM]. For the same compound, in test [9], the fluorescence, % of fluorescein control was 0.0648% [at 18.6 µM]. Also, the fluorescence, % of triamterene in test [7] is -0.0052% [at 18.6 µM]. The fluorescence, % of fluorescent control in [8] is 0.279% [at 18.6 µM].
As for `CC(C)(C)NSc1nc2ccccc2s1`, the Potency entry in [1], in test [2], in test [3], in test [4], in test [6] and in [9] was “inactive” each time. Besides, the Potency entry in test [7] and in test [8] was “inactive” throughout. Besides, the Potency in test [10] was 24.8 µM (active).
On to `O=C(/C=C/c1ccccc1)OC/C=C/c1ccccc1`, for which the Potency result in test [1], in test [2], in test [3], in test [4], in [5] and in [6] was “inactive” each time. Moreover, the Potency entry in [9], in test [7] and in test [8] was “inactive” each time.
Take `CCCCC(CC)COC(=O)CCCCC(=O)OCc1ccccc1` (centres undefined): the Potency result in test [1], in test [2], in [3], in test [4], in test [5] and in test [6] was “inactive” each time. Further, the Potency entry in test [9], in test [7] and in test [8] was “inactive” in each case.
As for `CCCCCCOC(=O)C(C)CC` (centres undefined), the Potency result in test [1], in test [2], in test [3], in test [4], in test [5] and in test [9] was “inactive” in each case. In addition, the Potency result in test [7] and in [8] was “inactive” each time.

Source of the values: PubChem BioAssay (Tox21).
